Assay results published in PubChem BioAssay (NCATS).
Calls of active or inactive are those of the source. A call without a number means that no potency is given here. Calls follow the shape of the dose curve; as a rule, active = well fitted cell-killing curve with a large enough effect; inconclusive = small, poorly fitted or top-dose-only effect, or effect the other way; inactive = flat fitted curve, though single readings scatter.

Assay: MultiTox-Fluor Cytotoxicity Assay - LYMP1-003 - Dead Cells (AID 961); also: nearly all actives have a fitted effect of over 70% in size
Details: LYMP1-003 lymphoblastoid cells, dead-cell protease fluorescence; series mostly up to 92.2 µM
Excerpt: NIH Chemical Genomics Center [NCGC]
NIH Molecular Libraries Screening Centers Network [MLSCN]
National Institutes of Environmental Health Sciences [NIEHS]
National Toxicology Program [NTP]
We have developed a 1536-well cell-based assay for quantitative high throughput screening (qHTS) against a number of cell lines to determine in vitro cytotoxicity of small molecules. This particular assay uses a human lymphoblastoid cell line (LYMP1-003) purchased from Coriell Institute.
NCGC Assay Protocol Summary:
The MultiTox-Fluor Cytotoxicity Assay (Promega) is a homogeneous method to simultaneously measure the relative number of live and dead cells in culture by detecting changes in cell membrane integrity. There are two fluorogenic peptide substrates in the assay reagent. Viable cells are determined when the cell-permeant substrate (GF-AFC) enters the cell and is cleaved by protease from live cells resulting in liberated fluorophore. This live-cell protease activity restricted to viable cells is proportional to cell number. The dead cells are determined by using fluorogenic cell-impermeant peptide substrate (bis-AAF-R110) which cleaved by dead cell proteases leaking from damaged cell membrane.
Using the MultiTox-Fluor Cytotoxicity Assay, the relative number of dead cells was measured in the lymphoblastoid cell line with complete culture medium following compound treatment for 16 hours. The assay was performed in opaque black Kalypsys 1536-well plates. In the screen, tetraoctylammonium bromide was used as positive control. Library compounds were measured for their ability to cause acute toxicity in the cell line, as reflected by an increase in dead cell protease activity, in a concentration-dependent manner. Data were normalized to the controls for basal activity (DMSO only) and 100% stimulation (15 uM tetraoctylammonium bromide). AC50 values were determined from concentration-response data modeled with the standard Hill equation.
qHTS protocol for MultiTox-Fluor Cytotoxicity assay
[Step] [Parameter] [Value] [Description]
1. Reagent; 5 uL; 2500 lymphoblastoid cells/well
2. Time; 5 hr; 37 C incubation
4. Controls; 23 nL; Tetraoctylammonium bromide 6.4pM to 92 uM
5. Time; 16 hr; 37 C incubation
6. Reagent; 5 uL; MuliTox-Fluor Assay reagent
7. Time; 60 min; Room Temperature
8. Detection; dead-cell fluorescence (Ex/Em=485/520); EnVision plate reader
Keywords: cytotoxicity, lymphoblastoid cell line, fluorescence, NTPHTS, NTPHTS_NCGC, NIEHS, EPA, DSSTox, MLSMR, MLSCN, NIH Roadmap, qHTS, NCGC
Potency is read from the fitted curve at half-maximal effect.

Row | Compound | Potency
1 | COc1ccc(C=O)cc1OC | inactive
2 | Clc1cc(Cl)c(-c2cc(Cl)c(Cl)cc2Cl)cc1Cl | inactive
3 | Clc1nc(Cl)nc(Nc2ccccc2Cl)n1 | inactive
4 | CCOP(=S)(OCC)Oc1ccc([N+](=O)[O-])cc1 | inactive
5 | COP(=S)(OC)Oc1ccc([N+](=O)[O-])cc1 | inactive
6 | C=CC(C)=O | inactive
7 | OCC1CO1 (stereo not given) | inactive
8 | NC(=S)Nc1ccccc1 | inactive
9 | Nc1c(Cl)c(Cl)nc(C(=O)O)c1Cl | inactive
10 | C[C@]12CC[C@H]3[C@@H](CCC4=CC(=O)CC[C@@]43C)[C@@H]1CC[C@@H]2O | inactive
11 | C1CCC2CCCCC2C1 (stereo not given) | inactive
12 | [O-][Br+2]([O-])O | inactive
13 | O=C=NC1CCCCC1 | inactive
14 | CCCCCCCCCc1ccc(O)cc1 | 39.8 µM (active)
15 | CCOc1ccc(N)cc1 | inactive
16 | CC(Cl)Cl | inactive
17 | Brc1ccc(Oc2cc(Br)c(Br)cc2Br)c(Br)c1 | inactive
18 | ClCBr | inactive
19 | Cc1cccc([N+](=O)[O-])c1 | inactive
20 | CN=C=S | inactive

Row | Compound | Potency
21 | CCCCOCCOP(=O)(OCCOCCCC)OCCOCCCC | inactive
22 | O=NN(c1ccccc1)c1ccccc1 | inactive
23 | CCCOC(=O)c1ccccc1C(=O)OCCC | inactive
24 | C=CC(=O)OCC | inactive
25 | O=C(Cl)/C=C/C(=O)Cl | inactive
26 | CCCSC(=O)Cl | inactive
27 | ClC(Cl)=C(Cl)C(Cl)=C(Cl)Cl | inactive
28 | C/C=C/c1ccc2c(c1)OCO2 | inactive
29 | COC(=O)NC(=S)Nc1ccccc1NC(=S)NC(=O)OC | inactive
30 | Cc1ccc([N+](=O)[O-])cc1C | inactive
31 | ClC1=C(Cl)C2(Cl)C3C4C=CC(C4)C3C1(Cl)C2(Cl)Cl (stereo not given) | 39.8 µM (active)
32 | Cc1cccc(C#N)c1 | inactive
33 | Clc1ccc2ccccc2c1 | inactive
34 | CCC[CH2][Sn]([Cl])([Cl])[Cl] | inactive
35 | CC(C)(c1ccccc1)c1ccc(O)cc1 | inactive
36 | c1ccc(-c2ccccc2)cc1 | inactive
37 | C[N+](C)(C)Cc1ccccc1 | inactive
38 | BrCCBr | inactive
39 | C=CCOC(C)=O | inactive
40 | ClC1=C(Cl)C2(Cl)C3C(Cl)C=CC3C1(Cl)C2(Cl)Cl (stereo not given) | 39.8 µM (active)
